The results in this text go back to PubChem BioAssay AID743287 (Broad Institute, 2014).

Molecules are shown by their SMILES. “And” between values parts separate entries of the source, which are not always exact repeats. Identical values can stand only once. The whole screen tested about 370,000 compounds, of which about 2,300 (0.62%) were called active. The sample holds actives, similar compounds and a random draw of the others, so the mix is not that of the screen. Values without a mark were called inactive.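 How the source made its calls: active means lowest replicate activation of at least 40%, so every replicate reaches that level; inactive means the rest.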

This test can be described thus: GLuc luminescence reporter in INS-1E cells, primary screen for activators of glucose-dependent secretion of insulin (AID 743287).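 Further: 0% = median of neutral control wells and 100% = median of IBMX positive control wells.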 To be noted: INS-1E GLuc reporter insulin secretion, 2-3 h, at 16.6 µM, hits give high values.
With `COc1ccc(Cl)cc1NC(=O)CN(C)CC(=O)Nc1ccc2c(c1)OCO2`, the activation was -15.8%.

Take `COc1ccc(-c2ccccc2C2Cc3nnccc3CN2C(=O)Nc2ccccc2)cc1` (centres undefined): the activation was 60.4% (active).

On to `Cc1noc(C)c1NC(=O)Nc1ccc2c(c1)CC(=O)N([C@@H](C)CO)C[C@H](C)[C@@H](CN(C)C(=O)Nc1ccc3c(c1)OCO3)O2`, for which the activation is 5.38%.

With `Oc1c(Br)cc(/C=N/NC(=S)NCC2CCCO2)cc1Br` (centres undefined), the activation was -34.5%.

As to `Cc1ccccc1-c1ccc([C@H]2[C@H](CO)N3C(=O)CN(C(=O)c4cccnc4)C[C@@H]23)cc1`, the activation is 4.01%.

As to `C[C@H]1CN(C)C(=O)c2cccc(N(C)C)c2O[C@@H]1CN(C)C`, the activation was -6.84%.

As to `COc1ccc(NC(=O)N[C@H]2C=C[C@H](CC(=O)NCc3ccccn3)O[C@H]2CO)cc1`, the activation is 15.4%.

For `CO[C@@H]1CN(C)C(=O)c2cc(NS(=O)(=O)CC(F)(F)F)ccc2OC[C@H](C)N(Cc2ccccn2)C[C@@H]1C`, the activation is 11.8%.

In the case of `C[C@H](CO)N1C[C@H](C)[C@@H](CN(C)C(=O)Cc2ccncc2)Oc2ncc(C#CCN(C)C)cc2C1=O`, the activation was 36.3%.

For `O=C(O)CCCN1C(=O)C2C3c4ccccc4C(c4ccccc43)[C@@H]2C1=O` (some centres undefined), the activation was 45.1% (active).

Consider `CCn1c(C)cc(=O)cc1-c1ccc(Cl)cc1`, for which the activation was 9.35%.

For `CN(CC(=O)Nc1ccc(C(N)=O)cc1)S(=O)(=O)c1ccc2c(c1)OCCO2`, the activation was -7.44%.

On to `O=C(Nc1ccc(C(F)(F)F)cc1)N[C@@H]1CC[C@H](CC(=O)N2CCCCC2)O[C@H]1CO`, for which the activation is -5.98%.

In the case of `CO[C@@H]1CN(C)C(=O)c2ccc(NS(=O)(=O)c3ccc(Cl)cc3)cc2OC[C@@H](C)N(C)C[C@H]1C`, the activation was -6.5% and 12.1%.

Take `O=C(c1cnccn1)N1CC(=O)N2[C@H](C1)[C@@H](c1ccc(C#CC3CCCCC3)cc1)[C@@H]2CO`: the activation was 1.34%.

In the case of `CCCNC(=O)N1CCC2(CC1)CN(C(=O)c1cccnc1)[C@@H](CO)c1[nH]c3cc(OC)ccc3c12`, the activation was 20.9%.

On to `S=C(NCCCc1cnc[nH]1)NCCCN(Cc1ccc(Cl)c(Cl)c1)c1ccc(Br)cn1`, for which the activation is 17%.

In the case of `COc1ccc2c3c(n(C)c2c1)[C@H](CO)N(Cc1ccccc1Cl)CC31CN(C(=O)CN(C)C)C1`, the activation is 11.4%.

As to `CCOC(=O)C1(Cc2cccc(OC)c2)CCN(C(C)COC)CC1` (centres undefined), the activation was 5.01%.

For `CCCN(C)C[C@@H]1OCCCC[C@H](C)Oc2ccc(NS(=O)(=O)c3ccc(C)cc3)cc2C(=O)N([C@H](C)CO)C[C@@H]1C`, the activation was 7.05%.

As to `COC(=O)C1=C(C)N(Cc2ccc(F)cc2)C(=S)NC1c1cccc(Cl)c1` (centres undefined), the activation was -20.6%.

As to `COc1ccc(-c2ccccc2[C@H]2[C@@H](C#N)N(C(=O)C3CCC3)[C@@H]2CO)cc1`, the activation was -4.21%.

On to `Cc1cc(C)c2oc(C(=O)Nc3ccc(S(=O)(=O)Nc4nccc(C)n4)cc3)cc(=O)c2c1`, for which the activation was 74.6% (active).

With `N#Cc1ccc(OCCCN2CCC(C(O)(c3ccccc3)c3ccccc3)CC2)c(F)c1`, the activation was -32.8%.

As to `C=CCN(CC=C)S(=O)(=O)c1ccc(C(=O)Nc2sc3c(c2C(N)=O)CCCCC3)cc1`, the activation was 47.2% (active).

`COc1ccccc1CN1[C@@H]2CNC[C@H]1C2c1ccc(-c2cccc(C#N)c2)cc1` (some centres undefined): the activation is 0.586% and -8.29%.

`C[C@@H]1CN([C@H](C)CO)C(=O)c2cccc(NS(=O)(=O)c3cn(C)cn3)c2O[C@H]1CN(C)S(=O)(=O)c1ccc(Cl)cc1`: the activation is 12%.

Regarding `COc1ccc(S(=O)(=O)N(C)C[C@H]2Oc3ccc(NS(=O)(=O)c4ccc(F)cc4)cc3C(=O)N([C@H](C)CO)C[C@H]2C)cc1`, the activation is -11.6%.

On to `CCCNC(=O)Nc1ccc2c(c1)OC[C@@H](C)N(CC1CCCC1)C[C@@H](C)[C@H](OC)CN(C)C2=O`, for which the activation is -11.9%.

`COc1ccc(S(=O)(=O)Nc2cccc3c2O[C@@H](CN(C)C(=O)Nc2cccc4ccccc24)[C@H](C)CN([C@@H](C)CO)C3=O)cc1`: the activation is -8.86%.

As for `CN1C(=O)c2cc(NS(C)(=O)=O)ccc2OC[C@H]2O[C@H](CC(=O)NCc3ccccc3)CC[C@H]21`, the activation is 4.81%.

With `COc1ccccc1CN1[C@H](CO)[C@H](c2ccccc2)C12CN(C(=O)c1ccccn1)C2`, the activation was -3.88%.

In the case of `COc1cccc2cc(-c3cc(=O)oc4cc(C)c(O)cc34)oc12`, the activation is 78.5% (active).

Take `COc1ccc(Cc2nnc(SCC(=O)Nc3ccc(C)c(C)c3)o2)cc1OC`: the activation was 71.9% (active).

In the case of `O=C(C1CCCCC1)N1C[C@@H]2N[C@H](C1)C2c1ccc(-c2cccc(F)c2)cc1` (some centres undefined), the activation is 22.3% and -4.66%.

Take `Cc1ccc2c(Cl)c(C(=O)Nc3nn[nH]n3)sc2c1`: the activation is -4.19%.

Regarding `CC(=O)N(C)C[C@@H]1Oc2ccc(N)cc2CC(=O)N(C)C[C@H]1C`, the activation was -4.42%.

As for `COc1ccc(CCNC(=O)CCc2ccccc2O)cc1OC`, the activation is 55.3% (active).

For `N#Cc1ccc(-c2ccc([C@@H]3[C@H]4CNC[C@@H]3N4Cc3ccc4c(c3)OCO4)cc2)cc1`, the activation is 3.4%.

Take `COc1ccc(-c2nn3c(-c4ccccc4)nnc3s2)cc1OC`: the activation is 140% (active).

`COCC#Cc1cnc2c(c1)C(=O)N([C@H](C)CO)C[C@H](C)[C@H](CN(C)C(=O)Cc1cccnc1)O2`: the activation was 27.8%.

Regarding `Cc1ccc(F)c(NC(=O)CCOc2ccccc2C)c1`, the activation was -15%.

On to `O=C(Nc1cc(F)ccc1F)N1CC(=O)N2[C@H](CO)[C@@H](c3ccc(-c4cccnc4)cc3)[C@@H]2C1`, for which the activation is 13.1%.

For the molecule `Cc1cccc(-c2c(NC(=O)c3ccco3)oc3ccc(Cl)cc3c2=O)c1`, the activation was -13.2%.
